Measured values taken from PubChem BioAssay.
Calls of active or inactive are those of the source.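 How the source made its calls, unless noted: active means visual image review flags a hit and inhibition of aggregation exceeds 20%; inconclusive means visual hit but inhibition at or below 20%; inactive means no hit on visual image review.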

Legend:
[1] = inhibitors of TNFa-induced NFkB p65 translocation, primary screen, imaging, HUVEC, MLSMR starter and 10KST1 sets (AID 438;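 active means inhibition above 20% together with a positive visual image hit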;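 further: compound added about 3h40 before a 20 min TNFalpha stimulation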;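 on inhibition: signal is the nuclear over cytoplasmic p65 intensity ratio per well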); details: HUVEC TNFa-induced p65 nuclear translocation; cell count: measured here: nuclei count (cytotoxicity indicator), at 2.08 µM; inhibition: at 2 µM, stronger effect = higher value, 0% TNFa-plus-vehicle, 100% no-TNFa wells
[2] = inhibitors of mutant huntingtin aggregation, primary screen, imaging, exon1htt(103Q)mCFP cells, high-content imaging (AID 483); details: exon1htt(103Q)mCFP cell line, aggregate imaging, at 2 µM; inhibition of aggregation: stronger effect = higher value; nuclei count: measured here: cell count, toxicity;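 further: compound exposure lasted 3 days before fixation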;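 on nuclei count: percent of the per-plate median nuclei count of sample wells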
[3] = inhibitors of E-selectin induction by TNFa, primary screen, imaging, HUVEC, immunofluorescence, MLSMR starter and 10KST1 sets (AID 487;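 active means visually confirmed hit in the image check and inhibition above 20%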;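 on inhibition: signal is fraction of cell area covered by stained E-selectin grains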;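 on nuclei count: 100% = median nuclei count of all wells on the same plate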); details: HUVEC TNFalpha-induced E-selectin immunofluorescence imaging, at 2 µM; inhibition: stronger effect = higher value; nuclei count: measured here: cell number, toxicity
[4] = molecular target: Voltage-gated potassium channel subunit beta-2 (Rattus norvegicus) (UniProt P62483); test: KvBeta enzyme negative modulators, primary screen, biochemical, NADPH fluorescence (AID 622;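 active means fluorescence slope higher than the sample average by over 3 SD, cut at about -0.22 in these data, passing the limit was not always enough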;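 further: slope of raw intensity against log time taken from 70 to 1610 s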); details: recombinant KvBeta, 4-cyanobenzaldehyde reduction, at 10 µM, stronger effect = higher value
Sequence of Voltage-gated potassium channel subunit beta-2 (Rattus norvegicus) (P62483 whole entry, looked up): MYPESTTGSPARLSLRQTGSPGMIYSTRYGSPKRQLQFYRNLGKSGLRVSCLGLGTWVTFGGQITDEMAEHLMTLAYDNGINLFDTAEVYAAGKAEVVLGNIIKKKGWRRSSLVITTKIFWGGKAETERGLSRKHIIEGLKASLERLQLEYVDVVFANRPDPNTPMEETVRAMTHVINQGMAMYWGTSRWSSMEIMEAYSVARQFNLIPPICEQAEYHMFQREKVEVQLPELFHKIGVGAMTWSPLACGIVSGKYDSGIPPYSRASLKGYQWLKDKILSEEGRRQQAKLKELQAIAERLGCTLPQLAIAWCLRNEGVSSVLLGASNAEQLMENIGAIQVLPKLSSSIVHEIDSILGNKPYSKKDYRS

[5] = molecular target: Voltage-gated potassium channel subunit beta-2 (Rattus norvegicus) (UniProt P62483); test: KvBeta positive modulators, primary screen, biochemical, NADPH fluorescence (AID 623;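 active means NADPH fluorescence slope more negative than the mean of all samples by about 3 SD, 99.7% confidence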;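 further: fluorescence intensity change per second fitted from 20 to 320 s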); details: Recombinant KvBeta, NADPH fluorescence decrease slope, 10 min; at 10 µM; stronger effect = lower value
[6] = molecular target: Alpha-2C adrenergic receptor (Homo sapiens) (UniProt P18825); test: modulators of alpha2C/GIRK thallium flux, primary screen, cell-based, HEK293 alpha2C/GIRK1/2 (AID 624;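 active means fluorescence slope after compound addition differing from the mean of all screened samples at 99.7% confidence, in either direction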;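 further: slope of fluorescence ratio to pre-addition baseline per second over 15 to 24 s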); details: thallium flux BTC fluorescence, at 10 µM, actives lie on both sides
Sequence of Alpha-2C adrenergic receptor (Homo sapiens) (P18825 whole entry, looked up): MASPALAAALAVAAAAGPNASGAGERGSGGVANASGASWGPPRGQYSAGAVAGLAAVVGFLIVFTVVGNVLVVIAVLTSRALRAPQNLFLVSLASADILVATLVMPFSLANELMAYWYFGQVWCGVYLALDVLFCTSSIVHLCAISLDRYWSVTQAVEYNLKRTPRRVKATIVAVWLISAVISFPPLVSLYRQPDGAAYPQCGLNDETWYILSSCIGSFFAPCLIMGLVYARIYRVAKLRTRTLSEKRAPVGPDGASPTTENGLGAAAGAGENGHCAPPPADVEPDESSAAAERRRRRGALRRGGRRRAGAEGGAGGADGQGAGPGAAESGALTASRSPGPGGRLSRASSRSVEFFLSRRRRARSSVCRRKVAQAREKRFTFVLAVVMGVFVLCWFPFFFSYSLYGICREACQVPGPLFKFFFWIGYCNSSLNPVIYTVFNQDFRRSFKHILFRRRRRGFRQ

[7] = inhibitors of Sendai virus-induced IRF3 signaling, primary screen, TLR/RLR signaling modifier project, cell-based, Sendai virus stimulus, luciferase, 10K MLSCN set (AID 602276;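 active means inhibition at or above 50% at 10 µM; inactive means inhibition below 50%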;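 further: firefly luciferase from ISG56 promoter only with Renilla not read in this screen; 0% = Sendai virus plus DMSO and 100% = medium plus DMSO without virus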); details: HEK293 RL24 IRF3 luciferase reporter, at 10 µM, stronger effect = higher value
[8] = inhibitors of poly I:C-induced TLR3 signaling, primary screen, cell-based, poly I:C stimulus, luciferase, 10K MLSCN set (AID 602277;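 active means inhibition of the reporter signal at or above 50%; inactive means inhibition below 50%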); details: HEK293-TLR3 RL24 IRF3 luciferase reporter, at 10 µM, stronger effect = higher value

Compound	cell count [1]	inhibition [1]	inhibition of aggregation [2]	nuclei count [2]	inhibition [3]	nuclei count [3]	fluorescence slope [4]	NADPH fluorescence slope [5]	slope [6]	inhibition [7]	inhibition [8]
Cc1ccc2c(c1)NC(=O)C(CC(=O)NC1CCCCC1C)O2 (stereo not drawn)	611	2% (inactive)	22% (inactive)	86.3%	21.5% (inactive)	114%	-0.51 (inactive)	-4.1e-05 (inactive)	0.00567 (inactive)	9.73% (inactive)	1.78% (inactive)
COc1ccc(-c2cc(C(F)(F)F)nc(N3CCN(c4ccc(F)cc4)CC3)n2)cc1OC	827	-10.7% (inactive)	-2.4% (inactive)	105%	-107% (inactive)	122%	-0.52 (inactive)	2.2e-05 (inactive)	0.00763 (inactive)	-20.5% (inactive)	-7.7% (inactive)
O=C(OCCN1C(=O)c2ccccc2C1=O)c1ccc(S(=O)(=O)N2CCCCCC2)cc1	390	-9.2% (inactive)	-7.2% (inactive)	95.1%	-10.3% (inactive)	108%	-0.605 (inactive)	-2.9e-05 (inactive)	0.00625 (inactive)	19.6% (inactive)	12.1% (inactive)
N#Cc1c(/N=C/c2cccs2)sc2c1CCCCC2	636	-14.8% (inactive)	-34.1% (inactive)	127%	-14.2% (inactive)	127%	-0.598 (inactive)	-2.1e-05 (inactive)	0.0029 (inactive)	30.4% (inactive)	-5.24% (inactive)
CCOC(=O)c1[nH]c(C)c(C(=O)Nc2ccc(Cl)cc2)c1C	709	-1.6% (inactive)	-32.6% (inactive)	89.1%	-32% (inactive)	114%	-0.591 (inactive)	2.4e-05 (inactive)	0.00669 (inactive)	6.23% (inactive)	-11% (inactive)
CCCn1c(SCC(=O)N2CCN(c3ccccc3)CC2)nc2ccccc2c1=O	331	-8.5% (inactive)	-6.7% (inactive)	101%	23.2% (inactive)	124%	-0.595 (inactive)	3.4e-07 (inactive)	0.00536 (inactive)	-9.23% (inactive)	-10.6% (inactive)
Cc1csc(NC(=O)c2ccco2)n1	464	-3.3% (inactive)	-1.8% (inactive)	109%	-72% (inactive)	131%	-0.32 (inactive)	-1.3e-06 (inactive)	0.00701 (inactive)	-20.1% (inactive)	-56.9% (inactive)
Cn1c(Cc2ccccc2)nnc1SCC(=O)c1ccc(Br)s1	180	0.4% (inactive)	16.7% (inactive)	94.8%	-8.9% (inactive)	98.1%	-0.596 (inactive)	-1.4e-05 (inactive)	0.00563 (inactive)	6.15% (inactive)	10.8% (inactive)
COc1cc(C(c2sc3nc(C)nn3c2O)N2CC(C)CC(C)C2)cc(OC)c1OC (stereo not drawn)	468	-3.4% (inactive)	-10.7% (inactive)	114%	-18.2% (inactive)	109%	-0.505 (inactive)	-0.00015 (inactive)	0.00579 (inactive)	9.58% (inactive)	18.7% (inactive)
CC(=O)c1coc2ccc(OCC(=O)O)cc12	678	-11.2% (inactive)	-4.6% (inactive)	110%	-42.3% (inactive)	110%	-0.598 (inactive)	-4.1e-05 (inactive)	0.00474 (inactive)	6.78% (inactive)	15.6% (inactive)
c1ccc2c(c1)nc(NC1CCCCC1)c1nncn12	446	-0.5% (inactive)	11.8% (inactive)	55.9%	-47.5% (inactive)	113%	-0.595 (inactive)	-1.7e-05 (inactive)	0.0061 (inactive)	0.474% (inactive)	32.3% (inactive)
Cc1cc(NS(=O)(=O)c2ccc(Nc3nc(-c4sc(N)nc4C)cs3)cc2)no1	333	5.5% (inactive)	-10.4% (inactive)	117%	-11.3% (inactive)	103%	-0.412 (inactive)	-7.5e-05 (inactive)	0.00495 (inactive)	6.21% (inactive)	25.1% (inactive)
Cc1cc(=O)n(-c2ccc3ccccc3n2)[nH]1	383	-0.7% (inactive)	-7.3% (inactive)	89.7%	-37.6% (inactive)	107%	-0.436 (inactive)	-5.1e-05 (inactive)	0.00622 (inactive)	17.4% (inactive)	9.22% (inactive)
CCc1nnc(NC(=O)CSc2nnc(CSc3nc(C)cc(C)n3)n2CC)s1	424	-5% (inactive)	-13.6% (inactive)	128%	-40.7% (inactive)	129%	-0.37 (inactive)	8.3e-06 (inactive)	0.00824 (inactive)	-5.81% (inactive)	-12.1% (inactive)
Cn1c2c(c(=O)n(C)c1=O)C(CC(=O)Nc1ccccc1)C(=O)N2 (stereo not drawn)	604	-3.5% (inactive)	-2.9% (inactive)	72%	-81.2% (inactive)	152%	-0.597 (inactive)	-3.5e-05 (inactive)	0.00726 (inactive)	10.9% (inactive)	22.4% (inactive)
Cc1ccc2nc(NCCCN3CCOCC3)c(C=NCCCN3CCOCC3)c(=O)n2c1	619	-9.6% (inactive)	-38.5% (inactive)	10.5%	-49.1% (inactive)	141%	-0.435 (inactive)	-5.9e-05 (inactive)	0.00509 (inactive)	14.7% (inactive)	33.3% (inactive)
CCC(=O)Nc1cc2nn(-c3ccccc3)nc2cc1Cl	442	-2.1% (inactive)	7.1% (inactive)	105%	-94.2% (inactive)	255%	-0.413 (inactive)	-5.9e-07 (inactive)	0.00584 (inactive)	-10.5% (inactive)	-46.9% (inactive)
COc1ccccc1N(CC(=O)NCc1ccccn1)S(C)(=O)=O	355	-7.9% (inactive)	26.7% (inactive)	83.6%	29.3% (inactive)	75.4%	-0.422 (inactive)	-4.6e-05 (inactive)	0.00261 (inactive)	7.95% (inactive)	32.3% (inactive)
O=C(NCCN1C(=O)C2C3C=CC(C3)C2C1=O)N1CCCCC1 (stereo not drawn)	584	-7.6% (inactive)	0.9% (inactive)	104%	3.5% (inactive)	99.5%	-0.604 (inactive)	-3.7e-05 (inactive)	0.00723 (inactive)	-6.07% (inactive)	20.6% (inactive)
COC(=O)CNC(=O)COC(=O)c1cc(Cl)cc(Cl)c1N	473	4.7% (inactive)	-2% (inactive)	112%	-81.4% (inactive)	123%	-0.41 (inactive)	1.6e-05 (inactive)	0.0054 (inactive)	-8.86% (inactive)	3.33% (inactive)
Cc1cc2oc(=O)cc(C)c2c(=O)o1	411	-15.8% (inactive)	-0.8% (inactive)	105%	-2.6% (inactive)	115%	-0.391 (inactive)	3.6e-05 (inactive)	0.00528 (inactive)	-5.14% (inactive)	-17.4% (inactive)
CCOC(=O)CN1CC23C=CC(O2)C(C(=O)NC2CCCC2)C3C1=O (stereo not drawn)	671	4.1% (inactive)	0.3% (inactive)	99.1%	-66.9% (inactive)	119%	-0.576 (inactive)	-2.3e-05 (inactive)	0.00621 (inactive)	11.3% (inactive)	29.5% (inactive)
O=C(c1ccccc1-c1nc(-c2ccccc2)no1)N1CCCC1	600	-8.6% (inactive)	0.7% (inactive)	90.5%	51% (inactive)	85.6%	-0.534 (inactive)	-2.8e-05 (inactive)	0.00572 (inactive)	-20.5% (inactive)	-38.1% (inactive)
O=C(Nc1nonc1NC(=O)C1CCCCC1)C1CCCCC1	396	10.2% (inactive)	-7.6% (inactive)	108%	-71.5% (inactive)	127%	-0.473 (inactive)	3.9e-06 (inactive)	0.00459 (inactive)	13.6% (inactive)	22.8% (inactive)
CCCCOC(=O)n1c(SCC(=O)N(CC)CC)nc2ccccc21	307	5.3% (inactive)	1.4% (inactive)	107%	10% (inactive)	106%	-0.585 (inactive)	-3.7e-07 (inactive)	0.00671 (inactive)	-15.8% (inactive)	-54.6% (inactive)
O=C(Nc1nnc(COc2ccc(F)cc2)s1)c1cccs1	585	7.2% (inactive)	3.9% (inactive)	126%	-42.4% (inactive)	104%	-0.52 (inactive)	-2.5e-05 (inactive)	0.0053 (inactive)	12.6% (inactive)	6.8% (inactive)
O=C(Nc1ccccc1C(=O)N1CCN(c2ccccc2)CC1)c1ccco1	300	-5.1% (inactive)	6.3% (inactive)	98.2%	-73.2% (inactive)	111%	-0.605 (inactive)	-2.1e-05 (inactive)	0.00253 (inactive)	0.26% (inactive)	-6.86% (inactive)
COc1ccc(-c2nc(C#N)c(N3CCOCC3)o2)cc1OC	257	-4.8% (inactive)	30.6% (active)	92.9%	-16.3% (inactive)	98.5%	-0.341 (inactive)	-1.9e-05 (inactive)	0.00341 (inactive)	9.75% (inactive)	-1.53% (inactive)
